Compound activity deposited in PubChem by National Center for Advancing Translational Sciences (NCATS).
Tau FP inhib: qHTS for Inhibitors of Tau Fibril Formation, Fluorescence Polarization; 280,000 tested, 0.39% active; Potency, µM (series often up to 57.7 µM), for inactives: at the top dose activity, negative = inhibition, most hits filed as inhibitors; K18 P301L tau heparin fibrillization, Alexa594 FP, 6 h; Microtubule-associated protein tau (Homo sapiens), P10636; AID 1468, 2008; further: potency means the concentration at half of the fitted maximal effect; nearly all actives have a fitted effect of over 55% in size
Target sequence (P10636 561-689 P618L limits assumed): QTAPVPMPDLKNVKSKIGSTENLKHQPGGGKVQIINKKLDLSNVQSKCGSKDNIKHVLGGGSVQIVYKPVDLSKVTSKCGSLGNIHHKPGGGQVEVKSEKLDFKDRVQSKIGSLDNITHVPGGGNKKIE
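Read-out: fluorescence polarization of Alexa 594-labeled tau (0.24 uM), 555 nm excitation, 632 nm emission. Mixtures held 15 uM unlabeled K18 P301L, compound and 20 uM heparin, pH 7 acetate buffer, incubated 6 hr at 37 C.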
FBPA coupling cs: qHTS Assay for Inhibitors of Fructose-1,6-bisphosphate Aldolase from Giardia Lamblia: Coupling assay counterscreen; 290,000 tested, 0.67% active; coupling enzyme system counterscreen, AmpLite Red fluorescence; activity change, negative = inhibition, % at 58.2 µM, hits read low; AID 2472, 2010; in the data active means activity change below about -30%
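Compounds tested against the coupling enzymes alone at 57.5 uM final; readout was AmpLite Red fluorescence (525/598 nm) after 20 min at RT.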
Tau fluor cs: Counterscreen qHTS for Inhibitors of Tau Fibril Formation, Fluorescence Polarization. tau K18 P301L Alexa594 fluorescence, heparin fibrillization. Potency, µM (series often up to 57.7 µM), for inactives: at the top dose activity change, negative = decrease. 280,000 tested, 0.93% active. AID 1463, 2008; further: potency means the concentration at half of the fitted maximal effect; nearly all actives have a fitted effect of over 55% in size
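Human tau K18 P301L (15 uM unlabeled, 0.24 uM Alexa 594-labeled) in 100 mM sodium acetate pH 7 with 20 uM heparin, 6 hr at 37 C. ThT 30 uM added, 1 hr ambient; Alexa 594 FP and total fluorescence read at 555/632 nm.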
Sfp inh: qHTS Assay for Inhibitors of Bacillus subtilis Sfp phosphopantetheinyl transferase (PPTase) | 310,000 tested, 3.5% active | Potency, µM, for the others: largest response in the series, negative = inhibition, usual class: inhibitors | Biochemical Sfp PPTase activity, qHTS | AID 1490, 2009;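 further: the enzyme is Sfp with the accession as filed and its product quenches rhodamine fluorescence; potency means the concentration at half of the fitted maximal effect; 0% = enzyme reaction without inhibitor and -100% = no enzyme wells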
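Fluorescence-quenching assay with 15 nM Sfp, 5 uM rhodamine-CoA and 12.5 uM BHQ-2-labelled ybbR peptide in pH 7.6 Hepes/MgCl2 buffer. Enzyme was pre-incubated with compound for 15 min at room temperature. Rate was taken from the 30-min fluorescence change (525/598 nm).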
Tau fibril ThT: qHTS for Inhibitors of Tau Fibril Formation, Thioflavin T Binding; recombinant tau K18 P301L (four-repeat tau fragment), heparin-induced fibrillization, ThT fluorescence; 270,000 tested, 2.1% active; Microtubule-associated protein tau (Homo sapiens), P10636; Potency, µM (doses to about 57.4 µM), for inactives: top-dose activity, negative = inhibition, usual class: inhibitors; further: potency means the concentration at half of the fitted maximal effect; nearly all actives have a fitted effect of over 55% in size
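Heparin-induced (20 uM) aggregation of recombinant human K18 P301L tau, 15 uM unlabeled with 0.24 uM labeled, pH 7 acetate buffer, 6 hr at 37 C with compound. Fibrils quantified by 30 uM ThT fluorescence after 1 hr ambient incubation.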
G9a block: qHTS Assay for Inhibitors of Histone Lysine Methyltransferase G9a. Histone-lysine N-methyltransferase EHMT2 (Homo sapiens), Q96KQ7. G9a H3K9 monomethylation, AlphaScreen, 2 h. Potency, µM (highest dose often 102 µM), inactives show top-dose activity, negative = inhibition, hits mostly inhibitors. 350,000 tested, 8.8% active. AID 504332, 2011; further: potency means the concentration at half of the fitted maximal effect; nearly all actives have a fitted effect of over 75% in size
Target sequence (Q96KQ7 913-1193 limits assumed): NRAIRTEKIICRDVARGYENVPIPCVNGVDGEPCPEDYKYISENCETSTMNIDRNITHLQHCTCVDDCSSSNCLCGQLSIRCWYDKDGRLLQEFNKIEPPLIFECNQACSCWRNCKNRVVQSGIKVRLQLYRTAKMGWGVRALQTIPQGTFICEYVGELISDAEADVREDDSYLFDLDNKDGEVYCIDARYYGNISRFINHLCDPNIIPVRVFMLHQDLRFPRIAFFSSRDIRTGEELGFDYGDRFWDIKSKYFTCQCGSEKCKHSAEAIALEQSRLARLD
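Step 1: enzyme (final 20 nM) with compound, 15 min RT. Step 2: substrate peptide 500 nM and SAM 20 uM, 2 h RT. Step 3: anti-H3K9me1 antibody and AlphaScreen beads, 10 min, then plate read.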
* hit, by the source's call; ? = inconclusive; · = no result given; [ ] = another dose, or the depositor's remark. This is a sample that favours compounds with a hit; in the whole collection about 11% have one here. Unless noted, the call rests on the fitted dose curve; in most records, active means well fitted curve in the direction sought with a large enough effect; inconclusive means small, poorly fitted or top-dose-only effect, or another doubt; inactive means no such curve, though single readings can be large; an effect the other way counts as inactive or inconclusive. Unless noted, on the % scale 0 is the no-effect control and ±100 the full control effect.

SMILES	Tau FP inhib	FBPA coupling cs	Tau fluor cs	Sfp inh	Tau fibril ThT	G9a block
CCn1c(=O)n(-c2ccc(F)cc2)c(=O)c2sc3ccccc3c21	-2.4%	·	-9.0%	·	-0.2%	1.2%[59 µM]
O=C(NCc1ccc(Cl)cc1)c1cnc(N2CCOCC2)c2ccccc12	-7.1%	·	-21.3%	·	-12.6%	8.2%[59 µM]
COc1ccc(/C=C/c2nc(S(=O)(=O)c3ccccc3)c(NCCCN(C)C)o2)cc1OC	·	-2.3	·	1.8%	·	79.4µM*
CCc1cc(SC#N)cc(CC)c1NC(=O)CCl	7.08µM*	2.2	-26.9%	-8.9%	3.55µM*	50.1µM*
COc1ccc(NS(=O)(=O)c2cc(NC(=O)C3CCCO3)ccc2N2CCCC2)cc1 (stereo not drawn)	-0.7%	-9.0	-3.1%	4.6%	-3.5%	25.1µM*
O=C(Nc1ccc(-c2nc3ccccc3s2)c(O)c1)c1ccc(Br)cc1	-14.4%	·	-3.7%	·	?	6.1%[59 µM]
Cc1ccc(COc2ccc(CNCCCN3CCCCCC3=O)cc2)cc1	·	-0.7	·	-21.0%	·	14.1µM*
CCOC(=O)C1=C(CSc2nc(CC)c(C)cc2C#N)OC(N)=C(C#N)C1c1ccc(OC)cc1 (stereo not drawn)	2.4%	-6.7	-13.6%	7.94µM*	-12.2%	4.47µM*
CCOC(=O)c1c(C)[nH]c2cc(Br)c(OC)cc12	-2.5%	1.3	-13.2%	-7.8%	-6.7%	49.6%[2.33 µM]
CCOc1cc(/C=C/C(=O)c2ccc(C)cc2)ccc1OCC(=O)N(C)C	1.1%	1.8	1.2%	-10.6%	?	10.8%[59 µM]
O=C(CCC1CCCC1)N1CCN(C(=O)COc2ccccc2)CC1	4.2%	7.7	-1.8%	-3.8%	-1.2%	50.1µM*
CCN1C(=O)/C(=C/c2ccc(C)s2)NC1=S	4.6%	0.4	?	7.2%	?	12.6µM*
CC(=O)Nc1ccc(-c2csc(N/N=C\c3ccncc3)n2)cc1	7.3%	-1.6	?	20µM*	·	8.91µM*
COc1ccc(OC)c(Nc2nc(-c3sc(NC(=O)C(C)(C)C)nc3C)cs2)c1	13.6%	-2.3	14.1µM*[quencher]	11.0%	?	?
N#Cc1c(Nc2ccc(Cl)cc2)s[nH]c1=O	20µM*	8.3	-20.2%	50.1µM*	·	·
O=C(c1ccc2c(c1)N(Cc1cccc(Cl)c1)C(=O)c1ccccc1S2=O)N1CCC(Cc2ccccc2)CC1 (stereo not drawn)	-2.3%	·	-9.1%	·	-9.4%	?
COC(=O)c1sc2nc(-c3ccccc3)nc(N3CCN(C)CC3)c2c1C	-2.7%	-0.7	-17.5%	50.1µM*	-11.8%	?
COc1cccc(NC(=O)/C(C#N)=C/c2c(C)n(Cc3ccccc3)c3ccccc23)c1	?	·	-20.2%	·	-4.8%	-0.5%[59 µM]
CNc1nc(-c2ccc(Cl)cc2)cs1	-0.7%	-1.7	-20.4%	-16.1%	-19.5%	?
Nc1ncnc2c1ncn2[C@@H]1O[C@H](COP(=O)(O)OP(=O)(O)CP(=O)(O)O)[C@@H](O)[C@H]1O	5.7%	·	-9.1%	1.3%	-5.1%	-4.6%[59 µM]
O=C(CN1CCN(S(=O)(=O)c2ccc(Cl)cc2)CC1)NCC1(N2CCOCC2)CCCCC1	·	·	·	·	·	-10.1%[12.7 µM]
CCOc1ccccc1CNC(=O)C1CCN(C(=O)N2CCOc3ccc(Cl)cc32)CC1	?	·	?	·	31.6µM*	?
C[C@@H]1CC[C@H]2C(=O)NC[C@@H](O)CN2[C@@H]1c1ccc(Br)cc1	-14.8%[11.6 µM]	0.5	-22.8%[11.6 µM]	5.2%	-18.9%[11.5 µM]	·
c1ccc2sc(NCC3CCCO3)nc2c1 (stereo not drawn)	-2.8%	1.1	-0.5%	22.4%	4.9%	2.6%
CCCC(=O)N1CCC(Cc2ccccc2)CC1	·	3.0	·	7.9%	·	28.9%
SMILES	Tau FP inhib	FBPA coupling cs	Tau fluor cs	Sfp inh	Tau fibril ThT	G9a block
O=C(CN(C(=O)CCC(=O)Nc1nccs1)c1ccc(F)cc1)NCCc1ccccc1	·	0.0	·	-0.5%	·	4.5%
COc1ccccc1C(=O)N1CCN(C(=O)COc2cccc(C)c2)CC1	-3.9%	0.7	-2.8%	12.2%	-6.9%	-67.9%
COc1cc(C2c3c([nH]c(=O)[nH]c3=O)Nc3ccc4ccccc4c32)cc(OC)c1OC (stereo not drawn)	0.5%	-4.1	?	56.2µM*	-16.2%	?
O=[N+]([O-])c1ccc(C(O)C23CN4CN(CN(C4)C2)C3)cc1 (stereo not drawn)	4.0%	2.2	4.6%	17.9%	0.2%	13.9%
CCOC(=O)Cn1c(=O)n(Cc2ccco2)c(=O)c2ccc(C(=O)NCCc3ccccc3)cc21	-1.3%	-3.8	-29.9%	56.2µM*	?	-17.3%[0.0925 µM]
O=C(c1ccc(Br)o1)N(Cc1ccccc1)Cc1ccccc1	7.3%[81.3 µM]	9.0	-4.5%[81.3 µM]	-27.9%	?	20µM*
O=C(Nc1cc(C(F)(F)F)ccc1N1CCOCC1)C1Cc2ccccc2CN1C(=O)c1ccco1 (stereo not drawn)	?	-18.8	-14.3%	28.2µM*	?	?
CC1CCCCC1NCC(=O)NCc1ccc(F)cc1 (stereo not drawn)	6.1%	1.4	5.3%	-14.8%	1.0%	10µM*
Cc1ccc(S(=O)(=O)CCC(=O)Nc2ccccc2Br)cc1	·	0.2	·	7.7%	·	-0.4%[2.33 µM]
CCCCc1cc(=O)oc2cc(C)c3c(C)coc3c12	-1.7%	·	-12.8%	·	?	16.6%[59 µM]
COc1ccccc1C(=O)Nc1ccc2c(c1)nc1n2CCN(Cc2ccccc2)C1	-3.0%	-0.6	-9.8%	-6.9%	?	15.8µM*
CCC1(C)Nc2ccccc2C(=O)N1O (stereo not drawn)	-5.7%	1.9	-8.7%	-7.7%	-10.9%	50.1µM*
O=C(O)CSCc1cn2cc(Cl)ccc2n1	-5.7%	2.0	-9.9%	-10.4%	-6.5%	50.1µM*
O=c1[nH]c(NNC(=S)NCc2ccccc2)nc2c1C1(CCCCC1)Cc1ccccc1-2	?	-0.9	?	-14.0%	-4.6%	20µM*
CCOC(=O)C1CCCN(C2CC(=O)N(c3ccc(C)c(C)c3)C2=O)C1 (stereo not drawn)	4.1%	1.4	4.9%	8.4%	5.8%	-42.7%[59 µM]
CCN1C(=O)[C@H]2[C@H]3[C@H](O)[C@H](O)C/C(=N/O[C@@H]4O[C@H](COC(C)=O)[C@@H](OC(C)=O)[C@H](OC(C)=O)[C@H]4OC(C)=O)[C@@H]3CC[C@@H]2C1=O	0.6%[11.6 µM]	0.8	3.2%[11.6 µM]	2.2%	-3.1%[11.5 µM]	·
O=C(CSc1nnc(CNC(=O)c2c(F)cccc2F)o1)NCc1ccco1	·	2.5	·	10.6%	·	·
Cc1cccc(CNC(=O)CCn2c(=O)c3cccn3c3ccc(F)cc32)c1	0.7%	·	-11.4%	·	-13.5%	9.9%[59 µM]
CCCc1nc(NCCCOCC)c2nnn(Cc3ccccc3)c2n1	·	0.3	·	13.6%	·	16.7%
O=C(CC(=O)N/N=C/c1ccccc1)NCc1ccccc1	-2.2%	-39.9*	-4.5%	22.5%	-6.2%	1.8%
Cc1c(C(=O)Nc2cccc(-c3nc4ccccc4s3)c2)oc2ccccc12	?	·	?	·	?	-23.3%[59 µM]
O=C(Nc1ccccc1F)c1nc(SCc2ccc(F)cc2)ncc1Cl	-16.1%	·	-22.7%	·	-6.4%	0.3%[59 µM]
